Reference: PubChem BioAssay (NCI)
The panel holds about 79,000 compounds, 15% with a hit somewhere; the sample as a whole holds those more often. Unmarked numbers belong to inactive results. Calls of active or inactive are those of the source. No stated cut-off is given here; in the data, active means growth inhibition above about 70%; inactive means the rest.

Columns and labels:
[1] = NCI Yeast Anticancer Drug Screen. Data for the rad52 strain (AID 147);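 further: 0% = growth of vehicle-treated control cultures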; settings: S. cerevisiae rad52 mutant growth inhibition, stronger effect = higher value
How it was run: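 Genetically altered yeast (DNA damage repair defect) treated with compound; inhibition calculated relative to vehicle.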

[2] = NCI Yeast Anticancer Drug Screen. Data for the wt1 strain (AID 149);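 further: 0% = growth of vehicle-treated wt1 cultures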; settings: S. cerevisiae wt1 strain (SPY 50644) growth inhibition, stronger effect = higher value
How it was run: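 Readout: yeast growth inhibition, normalised to vehicle controls, in the wt1 strain exposed to test compounds.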

[3] = NCI Yeast Anticancer Drug Screen. Data for the rad50EPP+ strain (AID 151);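 further: 0% = growth of vehicle-treated control cultures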; settings: S. cerevisiae rad50 mutant strain, stronger effect = higher value
How it was run: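 Strain rad50EPP+; compound exposure; % growth inhibition vs vehicle.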

[4] = NCI Yeast Anticancer Drug Screen. Data for the mgt1 strain (AID 153); settings: S. cerevisiae mgt1 mutant growth inhibition, stronger effect = higher value
How it was run: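 Read-out: yeast growth inhibition vs vehicle control. Strain mgt1, drawn from a panel altered in DNA damage repair or cell cycle control.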

[5] = NCI Yeast Anticancer Drug Screen. Data for the rad50 strain (AID 155);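 further: 0% = growth of vehicle-only cultures of the same strain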; settings: S. cerevisiae rad50 strain growth inhibition, stronger effect = higher value
How it was run: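 Compounds were tested on a yeast strain with an engineered DNA damage repair alteration; the reported value is growth inhibition normalised to vehicle treatment.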

[6] = NCI Yeast Anticancer Drug Screen. Data for the mec2-1 strain (AID 157); settings: S. cerevisiae mec2-1 strain, stronger effect = higher value
How it was run: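 Cells of the genetically defined mec2-1 yeast strain are incubated with test compound. Inhibition of growth is calculated against vehicle-treated controls.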

[7] = NCI Yeast Anticancer Drug Screen. Data for the rad14 strain (AID 159);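 further: 0% = growth of vehicle-treated control cultures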; settings: S. cerevisiae rad14 strain growth inhibition, stronger effect = higher value
How it was run: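 Compound-treated yeast with a defined DNA-repair lesion; growth inhibition normalised to vehicle-treated cultures.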

[8] = NCI Yeast Anticancer Drug Screen. Data for the sgs1 mgt1 strain (AID 161);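 further: 0% = growth of cultures given vehicle only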; settings: S. cerevisiae sgs1 mgt1 strain, stronger effect = higher value
How it was run: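 Mutant yeast exposed to compound; growth scored against vehicle-only wells.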

[9] = NCI Yeast Anticancer Drug Screen. Data for the CLN2oe strain (AID 163);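 further: 0% = growth of vehicle-only control cultures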; settings: S. cerevisiae CLN2oe strain, stronger effect = higher value
How it was run: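 Strain altered in cell-cycle control, incubated with compound; growth compared to solvent-treated controls.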

[10] = NCI Yeast Anticancer Drug Screen. Data for the cln2 rad14 strain (AID 165);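 further: 0% = growth equal to vehicle treated cultures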; settings: S. cerevisiae cln2 rad14 strain, stronger effect = higher value
How it was run: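 The screen exposed genetically defined yeast (cln2 rad14) to test compounds and scored growth inhibition relative to vehicle-treated controls.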

[11] = NCI Yeast Anticancer Drug Screen. Data for the bub3 strain (AID 167); settings: S. cerevisiae bub3 mutant strain, stronger effect = higher value
How it was run: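 Growth of a checkpoint-deficient yeast mutant is measured after compound exposure. Values represent inhibition relative to vehicle.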

[12] = NCI Yeast Anticancer Drug Screen. Data for the wt2 strain (AID 169);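 further: 0% = growth of vehicle-treated yeast cultures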; settings: S. cerevisiae wt2 strain growth inhibition, stronger effect = higher value
How it was run: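 Steps: yeast strain treated with compound; growth recorded; inhibition calculated relative to cultures given vehicle alone.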

[13] = NCI Yeast Anticancer Drug Screen. Data for the mlh1 strain (AID 171);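 further: 0% = growth of vehicle-treated control cultures of the same strain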; settings: S. cerevisiae mlh1 strain growth inhibition, stronger effect = higher value
How it was run: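 Yeast screen: mutant strain plus compound, growth scored against vehicle control wells.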

[14] = NCI Yeast Anticancer Drug Screen. Data for the sgs1 strain (AID 173);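 further: 0% = growth of vehicle-only control cultures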; settings: S. cerevisiae sgs1 mutant, stronger effect = higher value
How it was run: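 Inhibition of yeast growth served as the measure. The mutant strain was treated with each compound, and growth was normalised to cultures receiving vehicle alone.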

[15] = NCI Yeast Anticancer Drug Screen. Data for the mlh1 rad18 strain (AID 175); settings: S. cerevisiae mlh1 rad18 strain growth inhibition, stronger effect = higher value
How it was run: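 Compound-treated yeast growth, normalised to vehicle controls. Strain bears defined DNA repair mutations.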

[16] = at 5.0 µM (retest, dose inferred, filed as 0.5)
[17] = at 50.0 µM (retest, dose inferred, filed as 5.0)

CS(=O)(=O)OCCN(CCOS(C)(=O)=O)c1ccc(C=O)cc1
growth inhibition ([1]; at 1.2 µM): 11% | growth inhibition ([1]; at 3.7 µM): 33% | growth inhibition ([1]; at 11.0 µM): 62% | growth inhibition ([1]; at 33.0 µM): 83% (active) | growth inhibition ([1]; at 100.0 µM): 91% (active) | growth inhibition ([2]; at 1.2 µM): 0% | growth inhibition ([2]; at 3.7 µM): -19% | growth inhibition ([2]; at 11.0 µM): 10% | growth inhibition ([2]; at 33.0 µM): 28% | growth inhibition ([2]; at 100.0 µM): 49% | growth inhibition ([3]; at 1.2 µM): 4% | growth inhibition ([3]; at 3.7 µM): 6% | growth inhibition ([3]; at 11.0 µM): 9% | growth inhibition ([3]; at 33.0 µM): 30% | growth inhibition ([3]; at 100.0 µM): 51% | growth inhibition ([4]; at 1.2 µM): 5% | growth inhibition ([4]; at 3.7 µM): 13% | growth inhibition ([4]; at 11.0 µM): 32% | growth inhibition ([4]; at 33.0 µM): 58% | growth inhibition ([4]; at 100.0 µM): 78% (active) | growth inhibition ([5]; at 1.2 µM): 16% | growth inhibition ([5]; at 3.7 µM): 34% | growth inhibition [5, 16]: 33% | growth inhibition ([5]; at 11.0 µM): 60% | growth inhibition ([5]; at 33.0 µM): 80% (active) | growth inhibition [5, 17]: 84% (active) | growth inhibition ([5]; at 50.0 µM): 79.3% (active) | growth inhibition ([5]; at 100.0 µM): 92% (active) | growth inhibition ([6]; at 1.2 µM): 8% | growth inhibition ([6]; at 3.7 µM): 20% | growth inhibition [6, 16]: 29% | growth inhibition ([6]; at 11.0 µM): 43% | growth inhibition ([6]; at 33.0 µM): 75% (active) | growth inhibition [6, 17]: 88% (active) | growth inhibition ([6]; at 50.0 µM): 83.6% (active) | growth inhibition ([6]; at 100.0 µM): 90% (active) | growth inhibition ([7]; at 1.2 µM): 22% | growth inhibition ([7]; at 3.7 µM): 36% | growth inhibition ([7]; at 11.0 µM): 63% | growth inhibition ([7]; at 33.0 µM): 82% (active) | growth inhibition ([7]; at 100.0 µM): 91% (active) | growth inhibition [8, 16]: 26% | growth inhibition [8, 17]: 80% (active) | growth inhibition ([8]; at 50.0 µM): 79.4% (active) | growth inhibition ([9]; at 1.2 µM): -10% | growth inhibition ([9]; at 3.7 µM): -1% | growth inhibition ([9]; at 11.0 µM): 15% | growth inhibition ([9]; at 33.0 µM): 35% | growth inhibition ([9]; at 100.0 µM): 65% | growth inhibition [10, 16]: 8% | growth inhibition [10, 17]: 74% (active) | growth inhibition ([10]; at 50.0 µM): 65.2% | growth inhibition ([11]; at 1.2 µM): -6% | growth inhibition ([11]; at 3.7 µM): -3% | growth inhibition [11, 16]: -8% | growth inhibition ([11]; at 11.0 µM): 10% | growth inhibition ([11]; at 33.0 µM): 38% | growth inhibition [11, 17]: 37% | growth inhibition ([11]; at 50.0 µM): 73.2% (active) | growth inhibition ([11]; at 100.0 µM): 72% (active) | growth inhibition ([12]; at 1.2 µM): -1% | growth inhibition ([12]; at 3.7 µM): 12% | growth inhibition ([12]; at 11.0 µM): 18% | growth inhibition ([12]; at 33.0 µM): 43% | growth inhibition ([12]; at 100.0 µM): 85% (active) | growth inhibition ([13]; at 1.2 µM): 2% | growth inhibition ([13]; at 3.7 µM): 11% | growth inhibition ([13]; at 11.0 µM): 25% | growth inhibition ([13]; at 33.0 µM): 53% | growth inhibition ([13]; at 100.0 µM): 82% (active) | growth inhibition ([14]; at 1.2 µM): 15% | growth inhibition ([14]; at 3.7 µM): 35% | growth inhibition ([14]; at 11.0 µM): 58% | growth inhibition ([14]; at 33.0 µM): 80% (active) | growth inhibition ([14]; at 100.0 µM): 89% (active) | growth inhibition [15, 16]: 76% (active) | growth inhibition [15, 17]: 95% (active) | growth inhibition ([15]; at 50.0 µM): 91% (active)

COC1CC(CC2CCC(C)C(C(C)C(=O)O)O2)OC2(OC(C)(C3CCC(C)(C4OC(C5OC(O)(CO)C(C)CC5C)CC4C)O3)CC2C)C1C (stereo not drawn)
growth inhibition ([1]; at 1.2 µM): 17% | growth inhibition ([1]; at 3.7 µM): -3% | growth inhibition ([1]; at 11.0 µM): 22% | growth inhibition ([1]; at 33.0 µM): 93% (active) | growth inhibition ([1]; at 100.0 µM): 98% (active) | growth inhibition ([2]; at 1.2 µM): -2% | growth inhibition ([2]; at 3.7 µM): -9% | growth inhibition ([2]; at 11.0 µM): 5% | growth inhibition ([2]; at 33.0 µM): 93% (active) | growth inhibition ([2]; at 100.0 µM): 98% (active) | growth inhibition ([3]; at 1.2 µM): -12% | growth inhibition ([3]; at 3.7 µM): 0% | growth inhibition ([3]; at 11.0 µM): -12% | growth inhibition ([3]; at 33.0 µM): 40% | growth inhibition ([3]; at 100.0 µM): 90% (active) | growth inhibition ([4]; at 1.2 µM): 14% | growth inhibition ([4]; at 3.7 µM): -5% | growth inhibition ([4]; at 11.0 µM): 27% | growth inhibition ([4]; at 33.0 µM): 91% (active) | growth inhibition ([4]; at 100.0 µM): 98% (active) | growth inhibition ([5]; at 1.2 µM): 24% | growth inhibition ([5]; at 3.7 µM): 19% | growth inhibition [5, 16]: 36% | growth inhibition ([5]; at 11.0 µM): 34% | growth inhibition ([5]; at 33.0 µM): 96% (active) | growth inhibition [5, 17]: 95% (active) | growth inhibition ([5]; at 50.0 µM): 84.6% (active) | growth inhibition ([5]; at 100.0 µM): 98% (active) | growth inhibition ([6]; at 1.2 µM): -2% | growth inhibition ([6]; at 3.7 µM): -7% | growth inhibition [6, 16]: 28% | growth inhibition ([6]; at 11.0 µM): 12% | growth inhibition ([6]; at 33.0 µM): 90% (active) | growth inhibition [6, 17]: 95% (active) | growth inhibition ([6]; at 50.0 µM): 90% (active) | growth inhibition ([6]; at 100.0 µM): 97% (active) | growth inhibition ([7]; at 1.2 µM): 5% | growth inhibition ([7]; at 3.7 µM): -6% | growth inhibition ([7]; at 11.0 µM): -4% | growth inhibition ([7]; at 33.0 µM): 89% (active) | growth inhibition ([7]; at 100.0 µM): 96% (active) | growth inhibition [8, 16]: -1% | growth inhibition [8, 17]: 91% (active) | growth inhibition ([8]; at 50.0 µM): 89% (active) | growth inhibition ([9]; at 1.2 µM): -46% | growth inhibition ([9]; at 3.7 µM): -22% | growth inhibition ([9]; at 11.0 µM): 50% | growth inhibition ([9]; at 33.0 µM): 93% (active) | growth inhibition ([9]; at 100.0 µM): 96% (active) | growth inhibition [10, 16]: 26% | growth inhibition [10, 17]: 88% (active) | growth inhibition ([10]; at 50.0 µM): 84% (active) | growth inhibition ([11]; at 1.2 µM): -4% | growth inhibition ([11]; at 3.7 µM): -4% | growth inhibition [11, 16]: 3% | growth inhibition ([11]; at 11.0 µM): 25% | growth inhibition ([11]; at 33.0 µM): 84% (active) | growth inhibition [11, 17]: 82% (active) | growth inhibition ([11]; at 50.0 µM): 86.3% (active) | growth inhibition ([11]; at 100.0 µM): 97% (active)
